# KB-3-1 cytotox: kills parental KB-3-1 adenocarcinoma cells; KB-3-1 viability, CellTiter-Glo ATP luminescence, 72 h; Potency, µM (titrated, usually from 46.1 µM), usual class: cytotoxic; 400,000 compounds, 1.4% hits; also: % is scaled to controls: 0 for no effect and ±100 for the full control effect; nearly all actives have a fitted effect of over 60% in size
#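 Parental KB-3-1 adenocarcinoma cells in phenol-red-free DMEM with 10% FBS were pin-treated with compounds at several concentrations, incubated 72 h at 37 °C, and viability read by CellTiter-Glo luminescence; concentration-effect curves were fitted after normalization.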
# MCF10A rereplic: induces DNA re-replication in MCF 10a normal breast cells | MCF 10A DNA re-replication, Hoechst nuclear intensity, 48 h | 350,000 compounds, 2.9% hits | Potency, µM (titrated, usually from 46.1 µM), without a hit: at the highest dose activity, positive = re-replication, most hits filed as activators; also: % of control where 0% means no effect; nearly all actives have a fitted effect of over 50% in size
# VP16 counter: inhibits Gal4-VP16 luciferase reporter, ROR gamma counter-screen; Drosophila S2 Gal4-VP16 UAS-luciferase, luminescence, 20 h; Potency, µM (titrated, usually from 53.6 µM), without a hit: at the top dose activity, negative = inhibition, usual class: inhibitors; 310,000 compounds, 3.5% hits;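 also: Gal4-VP16 expression switched on by copper sulfate through the metallothionein promoter; % is scaled to controls: 0 for no effect and ±100 for the full control effect; nearly all actives have a fitted effect of over 50% in size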
# KB-V1 MDR tox: KB-V1 MDR subline cytotoxicity. KB-V1 MDR cells viability, CellTiter-Glo, 72 h. Potency, µM (doses to about 46.1 µM), usual class: cytotoxic. 400,000 compounds, 3.4% hits; also: % is scaled to controls: 0 for no effect and ±100 for the full control effect; nearly all actives have a fitted effect of over 60% in size
#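 KB-V1 MDR subline cells in DMEM (phenol-red free, 10% FBS) exposed to compounds in qHTS concentration series for 72 h at 37 degrees C. Viability read by CellTiter-Glo luminescence; concentration-effect curves fitted after normalization and correction.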
# RORg inh: blocks mouse ROR gamma transcriptional activity; Drosophila S2 Gal4-RORgamma UAS-luciferase reporter, 20 h; P51450; 310,000 compounds, 5.4% hits; Potency, µM (highest dose often 53.6 µM), inactives show at the highest dose activity change, negative = inhibition, usual class: inhibitors; also: % is scaled to controls: 0 for no effect and ±100 for the full control effect; nearly all actives have a fitted effect of over 60% in size
# Target sequence (P51450 whole entry, looked up, the tested form may be a part): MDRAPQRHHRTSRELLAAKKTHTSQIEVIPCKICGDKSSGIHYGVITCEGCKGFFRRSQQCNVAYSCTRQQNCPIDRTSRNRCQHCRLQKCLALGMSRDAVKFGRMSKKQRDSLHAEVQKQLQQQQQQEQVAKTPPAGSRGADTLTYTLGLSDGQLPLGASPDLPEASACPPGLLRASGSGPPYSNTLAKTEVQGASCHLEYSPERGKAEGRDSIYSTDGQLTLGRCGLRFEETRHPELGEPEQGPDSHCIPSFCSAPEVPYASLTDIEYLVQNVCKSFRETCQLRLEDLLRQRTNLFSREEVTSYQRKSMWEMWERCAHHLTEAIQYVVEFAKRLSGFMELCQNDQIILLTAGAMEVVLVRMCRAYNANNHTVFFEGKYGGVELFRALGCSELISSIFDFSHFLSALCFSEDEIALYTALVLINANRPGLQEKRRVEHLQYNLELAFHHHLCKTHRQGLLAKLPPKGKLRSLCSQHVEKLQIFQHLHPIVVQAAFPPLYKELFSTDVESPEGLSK
#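 Stably transfected Drosophila Schneider cells are the test system, with ROR gamma fused to Gal4 and luciferase under UAS control; luminescence is read after 20 hr of 700 uM copper sulfate induction at ambient temperature.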
# SW480 rereplic: inducers of DNA re-replication in SW480 colon cancer cells; AID 624297; Potency, µM (doses to about 46.1 µM), inactives show top-dose re-replication activation, actives largely listed as activators; 340,000 compounds, 1.8% hits; SW480 DNA re-replication, Hoechst DNA content imaging, 48 h; also: % of control where 0% means no effect; nearly all actives have a fitted effect of over 55% in size
#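 Image-based read-out: total Hoechst fluorescence of nuclei (405 nm excitation, 500-530 nm emission), with hits raising the fraction of high-intensity nuclei. SW480 colon cells incubated 48 hr with compounds at 37 C.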
# Starred values were filed as active, the others as inactive; i = inactive; ? = inconclusive; . = no result given; ! = a repeat was not active; [ ] = dose if it differs, or a comment. An excerpt weighted towards active compounds, which were near 10% of everything screened. Calls follow the shape of the dose curve; as a rule, active = well fitted curve in the direction sought with a large enough effect; inconclusive = small, poorly fitted or top-dose-only effect, or another doubt; inactive = no such curve, though single readings can be large; an effect the other way counts as inactive or inconclusive. Potency is read from the fitted curve at half-maximal effect.
SMILES,KB-3-1 cytotox,MCF10A rereplic,VP16 counter,KB-V1 MDR tox,RORg inh,SW480 rereplic
CC(=O)NC(CCc1ccc(Cl)c(Cl)c1)c1cccc(O)c(=O)c1 (stereo not given),?,.,.,8.2µM*,.,.
O=C(NNc1ccccc1)c1ccc(Cl)c(Cl)c1,i,?,.,18µM*,.,1%
COc1ccc(-n2nnc3c(SCC(=O)N4CCCc5ccccc54)ncnc32)cc1,i,-3%,.,i,.,12µM*
COc1cc(C(=O)NCc2nnc(SCC(=O)Nc3nc4ccccc4s3)o2)cc(OC)c1OC,?,3%,-9%,i,0%,?
N#C/C(=N\Nc1ccc(Cl)cc1)C(N)=S,i,?,6.3µM*,i,4.5µM*,18%
CN(C)c1ccc(/C=C(/NC(=O)c2ccccc2Cl)C(=O)NCCN2CCOCC2)cc1,i,0%,-12%,i,7%,-9%
CCc1cccc(C)c1NC(=O)c1cc(C)nc2c1c(C)nn2-c1cccc(Cl)c1C,i,.,.,i,.,.
O=C(N/N=C\c1cc(Br)cs1)C1COc2ccccc2O1 (stereo not given),?,?,?,?,10µM*,?
CCOc1ccc(-c2nnc(-c3ccncc3)o2)cc1,i,1%,?,i,13µM*,-2%
C=CC(C)(C)c1[nH]cnc1/C=C1\NC(=O)C(C(C)C)NC1=O (stereo not given),5.8µM*,?,-4%,i,7%,?
Cc1cc(Cl)ccc1OCC(=O)Nc1ccccc1N1CCOCC1,?,21%,-9%,15µM*,?,1%
Cc1ccc(-c2cnc(NC(=O)CCC(=O)N3CCCCC3)n2C)cc1,i,17%,7.9µM*,i,3.5µM*,-2%
CC(C)Cn1c(O)c(N=NC(=O)c2cccc(S(=O)(=O)N3CCCCC3)c2)c2ccccc21,?,?,-5%,2.1µM*,-22%,?
CC12CCC(C1)C(C)(C)C2=O (stereo not given),.,0%,-3%,.,1%[10 µM],-10%
CCc1ccc(N2C(=O)CSC23C(=O)N(Cc2ccc(C)cc2)c2ccccc23)cc1 (stereo not given),?,.,.,12µM*,.,.
Cn1c(SCC(=O)N/N=C/c2ccc([N+](=O)[O-])s2)nnc1-c1ccccc1,21µM*,18µM*,20µM*,?,11µM*,?
C/C=C(/C(=C/C)c1ccc(O)cc1)c1ccc(O)cc1,i,4.6µM*!,-4%,?,30%,?
C#CCNC(=O)C[C@@H]1C[C@@]2(C(=O)OCC)CCCC=C2N(Cc2ccc3c(c2)OCO3)C1=O,i,.,.,i,.,.
CC1(C(=O)Nc2cnc3ccccc3c2)CCN1C(=O)CC(c1ccccc1)c1ccccc1 (stereo not given),i,.,.,i,.,.
c1ccc2c(c1)OCCOCCOCCOCCOc1ccccc1OCCOCCOCCO2,26µM*,3%,-6%,3.7µM*,13%,?
COc1ncc2ncc(=O)n(C3CC3)c2n1,.,.,8%,.,-12%,.
C/C(=N\Nc1cc(-c2ccccc2)nc(-c2ccc(Br)cc2)n1)c1cccc(N)c1,i,?,.,15µM*,.,?
Cc1ccc(C(=O)NCCc2ccc(S(N)(=O)=O)cc2)cc1-n1cnc2cccnc21,i,.,.,i,.,.
O=C1CCCC2=C1C1(CCCOC1)N=C(Nc1nc3ccccc3o1)N2 (stereo not given),i,.,.,?,.,.
Cc1n[nH]c(C)c1N=Nc1ccc(Br)cc1,16µM*,?,28%,?,-29%,-14%
SMILES,KB-3-1 cytotox,MCF10A rereplic,VP16 counter,KB-V1 MDR tox,RORg inh,SW480 rereplic
Cc1ccc(-c2csc(N3C(=N)SCC3=O)n2)cc1,i,-2%,-21%,i,-27%,-6%
CC(C)c1ccc(-c2nc3ccccc3s2)cc1,i,22%,2µM*,i,?,-5%
COc1ccc(C(=O)OCc2c(-c3ccccc3)ncc3ccccc23)cc1,i,16µM*,.,i,.,15µM*
COc1ccc(N)cc1-n1c(C)ccc1C,i,4%,0%,?,-23%,0.52µM*
CSc1ccccc1OCc1cc(C(=O)NC(C)c2cnn(C)c2)no1 (stereo not given),.,-2%,2%,.,1%,6%
COC(=O)c1ccccc1NC(=O)CSc1nc2ccsc2c(=O)n1CCCCC(=O)O,i,.,.,i,.,.
O=C(NCCN1CCOCC1)c1cc(-c2ccc(Cl)c(Cl)c2)on1,i,-2%,1%,i,-13%,29%
COc1ccc(Nc2nc3[nH]c(=O)cc(O)c3s2)cc1,i,16%,-12%,i,11%,2%
COc1ccc(C(CC(=O)c2ccc(C)cc2)Sc2ccccc2N)cc1 (stereo not given),i,.,.,i,.,.
Cc1ccc(N=C2NC(=O)/C(=C/c3cccn3C)S2)cc1,?,?,-10%,?,-42%,10µM*
O=C(CC(SCCO)c1ccc([N+](=O)[O-])cc1)c1ccco1 (stereo not given),21µM*,16%,?,i,0%,26%
CN(c1ccc(Cl)cc1)c1cc2c(c3c1ccn3C)C1CCC2O1 (stereo not given),i,.,.,i,.,.
COC(=O)C1(C(=O)OC)C/C=C\C/C=C\c2ccccc2[C@@H]1C[N+](=O)[O-],.,.,-6%,.,0%,.
C(#Cc1ccccc1)CN1CCCCC1,i,-4%,3%,i,2%,-8%
CCOc1ccccc1-c1noc(CSc2nnc(-c3ccccc3)n2-c2ccc(F)cc2)n1,i,.,.,?,.,.
Cc1cccc(NC(=O)CSc2nc(C)cc(C)c2C(=O)Nc2ccc(Cl)cc2)c1,i,.,.,i,.,.
CN(C)CC(C)(C)CNC(=S)Nc1ccc(S(=O)(=O)N2CCOCC2)cc1,i,7%,4%,?,-3%,26µM*
